Each structure is given as a SMILES string. Some of the results follow. Records with an inconclusive call do not appear. Calls of active or inactive are those of the source. Calls follow the shape of the full dose curve.

This experiment in a line: Cell Viability Secondary Assay for Inhibitors of the Interaction of Thyroid Hormone Receptor and Steroid Receptor Coregulator 2. The settings on record: HepG2 viability, ATP luminescence (CellTiter-Glo), 72 h. From the text: NIH Molecular Libraries Probe Production Network [MLPCN] NIH Chemical Genomics Center [NCGC] MLPCN Grant: DK058080 Assay Provider: R. Kip Guy, St. Jude Children's Research Hospital NCGC Assay Overview: Thyroid receptor (TR) regulates many homeostatic processes including basal metabolism, cardiovascular function, body weight, and lipid trafficking. TR modulators are potential therapeutics for obesity and hyperlipidemias but current thyroid analogs have undesirable side effects, particularly cardiac stimulation. This secondary assay characterized compounds identified in the qHTS for Inhibitors of the Interaction of Thyroid Hormone Receptor and Steroid Receptor Coregulator 2 (PubChem AID 1485). The effect of compounds on the viability of HepG2 cells was assessed by measuring ATP levels.
NCGC Assay Protocol Summary: HepG2 cells were grown to 80% confluence, collected, and cells were dispensed at 500 cells/25 ul/well into 384 well plates (Costar 3712). Following transfer of 100 nL compound (ranging from 2.5 nM to 50 uM), cells were incubated for 72 hours at 37 C and 5% CO2. Following this incubation, plates were equilibrated at ambient temperature for 30 min, 25 ul of CellTiter-Glo (Promega) was added and luminescence was detected by an EnVision (PerkinElmer) reader.
(In general: Cellular ATP, detected with luciferase, serves as a proxy for viable cell number.)
With `CS(=O)(=O)c1ccc(C(=O)OCC(=O)N2CCC(c3ccccc3)CC2)cc1[N+](=O)[O-]`, the Potency is 8.9 µM (active).

Consider `O=C(COC(=O)c1cccc([N+](=O)[O-])c1)NC1C2CC3CC(C2)CC1C3` (stereo not drawn), for which the molecule was classed as inactive. For the molecule `CS(=O)(=O)c1ccc(C(=O)OCC(=O)N2CCNc3ccccc32)cc1[N+](=O)[O-]`, the Potency is 18 µM (active).

Source of the values: PubChem BioAssay AID2447 (National Center for Advancing Translational Sciences (NCATS), 2010).
